Sm TGR inh = qHTS Assay for the Inhibitors of Schistosoma Mansoni Peroxiredoxins; Schistosoma mansoni thioredoxin glutathione reductase (TGR), Q962Y6; purified TGR, DTNB reduction, TNB absorbance 405 nm; Potency, µM (highest dose often 114 µM), without a hit: top-dose activity change, negative = inhibition, actives largely listed as inhibitors; 360,000 tested, 3% active; AID 485364, 2010; further: nearly all actives have a fitted effect of over 60% in size
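First, TGR (20 nM dispensed) and NADPH were mixed with compound. Second, a 15 min room-temperature incubation followed. Third, further NADPH and then DTNB were added to start the reaction. Finally, TNB absorbance was monitored kinetically.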
RE007 growth inh = qHTS Assay for Inhibitors of the HIV-1 protein Vpr; S. pombe RE007 Vpr strain, BacTiter-Glo ATP luminescence, 24 h; Potency, µM (doses to about 92.2 µM), without a hit: at the highest dose activity change, negative = less growth, actives largely listed as inhibitors; 360,000 tested, 0.21% active; AID 651644, 2012; active means well fitted falling curve with a large enough effect; inconclusive means small, poorly fitted or top-dose-only effect; inactive means no such curve, though single readings can be large or run the other way; further: nearly all actives have a fitted effect of over 50% in size
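Fission yeast RE007 carrying one integrated HIV-1 vpr copy, seeded at OD 0.01 in PMG+AL medium with 23 nL pinned compound. Grown 24 h at 30 degrees; viability read by BacTiter-Glo luminescence after 5 min.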
AmpC detergent = qHTS Inhibitors of AmpC Beta-Lactamase (assay with detergent) | P00811 | AmpC hydrolysis of nitrocefin, absorbance 480 nm, 0.01% Triton | Potency, µM (highest dose often 114 µM), inactives show top-dose activity change, negative = inhibition, most hits filed as inhibitors | 370,000 tested, 0.041% active;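 further: 0% = no-compound wells and -100% = no-enzyme wells; nearly all actives have a fitted effect of over 25% in size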
Target sequence (P00811 whole entry, looked up): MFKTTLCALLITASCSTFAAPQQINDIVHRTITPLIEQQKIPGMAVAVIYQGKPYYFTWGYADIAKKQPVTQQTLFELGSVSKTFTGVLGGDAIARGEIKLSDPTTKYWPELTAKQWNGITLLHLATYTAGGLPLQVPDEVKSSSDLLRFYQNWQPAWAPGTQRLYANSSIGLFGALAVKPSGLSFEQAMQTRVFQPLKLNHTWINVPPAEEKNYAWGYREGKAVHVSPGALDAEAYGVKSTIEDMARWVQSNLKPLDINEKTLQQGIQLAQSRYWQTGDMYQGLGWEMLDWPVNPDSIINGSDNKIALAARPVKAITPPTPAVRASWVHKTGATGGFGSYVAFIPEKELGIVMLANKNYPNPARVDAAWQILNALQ
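AmpC (5.3 nM in the dispensed reagent) in 20 mM phosphate pH 7.0 with 0.01% (detergent screen) or 0.0001% Triton X-100 was preincubated with compounds for 15 min at room temperature. Nitrocefin was then added from an 800 uM solution, and hydrolysis was followed at 480 nm.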
Giardia FBPA inh = qHTS Assay for Inhibitors of Fructose-1,6-bisphosphate Aldolase from Giardia Lamblia; AID 2451, 2010; Potency, µM (titrated, usually from 59.6 µM), inactives show at the highest dose activity, negative = inhibition, hits mostly inhibitors; 290,000 tested, 0.71% active; purified Giardia FBPA; further: nearly all actives have a fitted effect of over 55% in size
Target sequence (A8B2U2 whole entry, looked up): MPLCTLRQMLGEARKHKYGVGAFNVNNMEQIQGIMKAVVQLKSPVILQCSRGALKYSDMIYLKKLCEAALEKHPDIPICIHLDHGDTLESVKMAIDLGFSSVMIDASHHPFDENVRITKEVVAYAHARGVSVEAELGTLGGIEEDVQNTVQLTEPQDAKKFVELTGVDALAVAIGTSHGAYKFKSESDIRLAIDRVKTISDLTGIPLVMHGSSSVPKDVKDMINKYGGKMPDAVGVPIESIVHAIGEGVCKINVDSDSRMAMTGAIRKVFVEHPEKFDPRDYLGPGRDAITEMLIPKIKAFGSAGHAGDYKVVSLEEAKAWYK
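Giardia FBPA (40 nM reagent) was preincubated 10 min at RT with compound (up to 57.5 uM final), then substrate plus GAPDH/TPI/NAD/arsenate coupling system with diaphorase/resazurin was added; resorufin fluorescence (525/598 nm) was read after 20 min.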
AmpC no deterg = qHTS Inhibitors of AmpC Beta-Lactamase (assay without detergent); P00811; AmpC nitrocefin hydrolysis, absorbance 480 nm, 0.0001% Triton; Potency, µM (series often up to 57.1 µM), for the others: at the top dose activity change, negative = inhibition, hits mostly inhibitors; 330,000 tested, 0.52% active;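 further: plate controls were no compound for no effect and no enzyme for full effect; nearly all actives have a fitted effect of over 20% in size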
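20 mM phosphate pH 7.0 + 0.01% (detergent screen) or 0.0001% Triton X-100; 5.3 nM AmpC reagent; cpd preinc 15 min RT; nitrocefin (800 uM stock) to start; A480 q20 s × 4 min; Activity was normalised to no-enzyme and no-compound control wells.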
The depositor's hits bear a star; ? = inconclusive; · = no result given; [ ] = dose if it differs, or a comment. Sampled rows, rich in hits. Any-hit rate of the full collection: about 3.4%. Unless noted, the call rests on the fitted dose curve; in most records, active means well fitted curve in the direction sought with a large enough effect; inconclusive means small, poorly fitted or top-dose-only effect, or another doubt; inactive means no such curve, though single readings can be large; an effect the other way counts as inactive or inconclusive. Unless noted, on the % scale 0 is the no-effect control and ±100 the full control effect; potency means the concentration at half of the fitted maximal effect.

SMILES | Sm TGR inh | RE007 growth inh | AmpC detergent | Giardia FBPA inh | AmpC no deterg
Cc1cc(C(=O)CSc2nnnn2-c2ccc(O)cc2)c(C)n1Cc1ccc2c(c1)OCO2 | 0% | -9% | -8% | 0% | 2.2µM*
O=C(COc1ccc(Cl)cc1)Nc1nnc2n1CCS2 | 5% | · | 1% | · | ·
c1ccc(Cn2cnc3ccccc32)cc1 | 1% | 12% | ? | 0% | -11%
CCOC(=O)CCCCC(=O)c1[nH]c(=O)[nH]c1CSc1nc(C)cc(C)n1 | 8%[11.4 µM] | -2% | -10% | -2% | -3%
CN(C(=O)CC1C(=O)NCCN1CC(c1ccccc1)c1ccccc1)C(C1CC1)C1CC1 (centres undefined) | 45µM* | 3% | 9% | -18% | 157%
COc1cc2c(cc1OC)C(c1ccccc1)N(C(=O)CCl)CC2 (centres undefined) | 4µM* | 9% | 2% | 4% | -13%
COCCn1c(=NC(=O)CSC(C)=O)sc2cc(F)ccc21 | 7% | -15% | -1% | -18% | -6%
Cc1ccc(NC2=C(N3CCOCC3)C(=O)c3ccccc3C2=O)cc1 | ? | ? | 8% | ? | -16%
O=C(CS(=O)(=O)c1cn(CC(=O)N2CCOCC2)c2ccccc12)NCc1ccc(F)cc1 | -35% | 1% | -1% | ? | 22%
Nc1c(C(=O)Nc2ccc(Br)cc2)sc2nc(-c3ccco3)ccc12 | 0.79µM* | 10% | -4% | -3% | -52%
CCOC(=O)C1CCCN(C(=O)c2ccc(CNS(=O)(=O)c3ccc(C)cc3)cc2)C1 (centres undefined) | 0% | 1% | 6% | 4% | 44%
CCN(c1cccc(C)c1)S(=O)(=O)c1nnc(NC(=O)c2ccccc2Cl)s1 | 79µM* | · | 7% | · | ·
O=C1/C(=C\c2ccco2)SC(=S)N1c1ccc(O)cc1 | ? | ? | -14% | ? | ?
Cc1c(N2C(=O)/C(=C/c3ccccc3)SC2=S)c(=O)n(-c2ccccc2)n1C | 6% | 21% | -10% | 6% | 5%
COc1ccc(C2C(C#N)=C(N)OC3=C2C(=O)CCC3)cc1Cn1nc(C)c([N+](=O)[O-])c1C (centres undefined) | -22% | 5% | 1% | -1% | ?
CCOC(=O)C1CCCN(C(=O)c2ccc(S(=O)(=O)NCc3ccco3)cc2)C1 (centres undefined) | 25µM* | -14% | ? | · | -1%
CCn1cc(CN2CCc3c([nH]c4ccccc34)C2c2cccc(O)c2)c(C)n1 (centres undefined) | -10% | 1% | 9% | -10% | 33%
CN(C)c1nc(N)nc(Nc2ccccc2C#N)n1 | 0% | 0% | 0% | 0% | 0.2µM*
CC(=O)c1sc2nc(-c3ccco3)ccc2c1N | 0.89µM* | ? | -3% | ? | -25%
O=C(NP(=O)(N1CCOCC1)N1CCOCC1)C1=C(N2CCOCC2)/C(=C\c2ccccc2)CC1 | 3.2µM* | -28% | -14% | -7% | -13%
Cc1ccc(NC2=C(Cl)C(=O)c3ccccc3C2=O)cc1 | 3.5µM* | -2% | -4% | ? | -17%
O=C1CC(N2CCN(c3ccccc3)CC2)C(=O)N1c1cccc(Br)c1 (centres undefined) | -36% | ? | 5% | 2% | 27%
CCOC(=O)c1c(-c2ccc(C)o2)csc1NC(=O)CSc1nncs1 | 4.5µM* | -19% | -12% | -19% | -11%
NC(=O)c1ccsc1N | 6.3µM* | · | 0% | ? | -12%
O=C(NCc1ccccc1F)C(=O)NCC1CCCN1S(=O)(=O)c1ccccc1 (centres undefined) | 3% | -2% | ? | · | 35µM*
SMILES | Sm TGR inh | RE007 growth inh | AmpC detergent | Giardia FBPA inh | AmpC no deterg
CCOc1ccc(/C=N/O)cc1 | 0% | -7% | -3% | 1% | -12%
C[C@](N)(COP(=O)(O)O)C(=O)O | · | · | · | -16% | ·
O=c1[nH]c2ccc(NC(=S)Nc3ccccc3Cl)cc2[nH]1 | 50µM* | -2% | -4% | ? | -26%
CCC1NC(C(=O)O)Cc2c1[nH]c1ccccc21 (centres undefined) | 40µM* | -11% | -6% | · | -38%
Cc1nc(C(F)(F)F)ccc1C(=O)N1CCCC(C(=O)O)CC1 (centres undefined) | · | 9%[18.4 µM] | · | · | ·
Nc1cccc2c1C(=O)N(C(=O)c1ccc(S(=O)(=O)N3CCCCCC3)cc1)C2=O | -2% | 0% | ? | 3% | -27%
C#CCOCCOCCOCCNc1nc(N2CCN(C(=O)CCCCCCCCCCNC(=O)[C@H](CCCCN)n3cc(CCO)nn3)CC2)nc(N2CCN(C(=O)CCCCCCCCCCNC(=O)[C@H](CCCCN)n3cc(C[C@@H](C)CC)nn3)CC2)n1 | 50µM* | 8% | 6% | · | 286%
O=C1CN(C(=O)COC(=O)c2ccc([N+](=O)[O-])o2)c2ccccc2N1 | 45µM* | -3% | -2% | · | -11%
Cc1nn(-c2ccccc2)c2nc(-c3ccncc3)cc(C(=O)NCc3ccco3)c12 | 45µM* | -4% | -20% | 12% | 69%
COc1ccc(C(=O)NC2CC2)cc1OC1CCN(Cc2ccccc2F)CC1 | 7% | -3% | -2% | -1% | 6%
Cn1cc(CN2CCN(Cc3ccccc3)CC2)c(-c2cccc(Cl)c2)n1 | 32µM* | -20% | 9% | 0% | 121%
Cc1cc(C)c(C(=O)COC(=O)c2ccc([N+](=O)[O-])o2)cc1C | ? | ? | -2% | ? | -7%
CSc1nnc(N2C(=O)C(O)=C(C(=O)c3ccco3)C2c2ccccc2F)s1 (centres undefined) | ? | 4% | 3% | · | -20%
COc1ccccc1C(=O)Nc1ccc(C(=O)N2CCCC2)cc1 | -1% | 2% | 2% | 0% | -14%
CCOc1ccc(/C=N/Nc2ccccc2)cc1 | 25µM* | · | 0% | 11% | -32%
Cc1ccc(S(=O)(=O)Cc2nc(-c3ccc(C(=O)NCc4ccccc4)cc3)oc2C)cc1 | 32µM* | · | -8% | · | ·
CC(=O)/C(CN1CCCCC1)=N\O | 0% | 7% | -7% | ? | -10%
CC(=O)[C@@H]1[C@@H](C(=O)c2ccc(C)cc2)[C@]2(C(=O)Nc3ccccc32)[C@H]2C=Cc3cc(F)ccc3N12 | ? | -6% | -8% | ? | 37%
O=C(OCCCc1cc2ccccc2c(=O)o1)c1ccccc1C(F)(F)F | 11µM* | 7% | -4% | · | -9%
O=C1C2C(C(=O)N1/N=C/c1ccc(N3CCCCC3)o1)C1C=CC2C12CC2 (centres undefined) | 4µM* | 0% | 2% | ? | 60%
CC(NC(=O)/C(C#N)=C/c1ccc([N+](=O)[O-])o1)c1ccccc1 (centres undefined) | 1.3µM* | 5µM* | -10% | ? | -39%
